KCNK3 block = human KCNK3 channel inhibitors, primary screen, CHO cells, FluxOR thallium flux, B-score; FluxOR fluorescence; hits give low values; B-score at 10 µM; 340,000 tested, 0.84% active; AID 602410, 2012;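 active = B-score under library mean minus 4 SD, starting fluorescence ratio at most library mean plus 5 SD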;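 also: more negative B-score means stronger inhibition of thallium flux through KCNK3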
ANO1 activ = TMEM16A chloride channel activators or potentiators, primary screen, cell-based, HTS; 340,000 tested, 0.3% active; AID 623877, 2012; Anoctamin-1 (Mus musculus), Q8BHY3; B-score at 10 µM; HEK293 TMEM16A/YFP-H148Q/I152L, iodide quench fluorescence; hits give low values;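 active = fluorescence-ratio B-score plate-corrected deviation score at least 3 library SD below zero, with starting fluorescence score within 5 deviations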;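 also: channel opened by trigger with iodide after compound preincubation; score built on the fluorescence ratio of max minus min over baseline; more negative score means more quench and so TMEM16A activation or potentiation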
TMEM16A inh = TMEM16A chloride channel inhibitors, primary screen, cell-based, HTS; Anoctamin-1 (Mus musculus), Q8BHY3; HEK293 TMEM16A/YFP iodide influx fluorescence, ionomycin; normalized B-score (activity score, 25-100; higher = stronger inhibition) at 10 µM; 310,000 tested, 1.2% active; AID 588511, 2011;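 active = ratio plate-corrected score three or more library SD toward inhibition, starting fluorescence score within five deviations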;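 also: score derived from kinetic fluorescence span divided by baseline fluorescence per well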
KCNK9 inh = KCNK9 potassium channel inhibitors, primary screen, HEK293 cells, thallium flux. Potassium channel subfamily K member 9 (Homo sapiens), Q9NPC2. FluxOR thallium flux fluorescence; hits give low values. B-score at 10 µM. 310,000 tested, 1.2% active;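 active = ratio B-score over 3 SD below the library mean, with starting fluorescence within 5 SD of its mean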;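 also: negative B-score means less thallium flux so channel inhibition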
Kir21 inh = inhibitors of mouse Kir2.1 inward-rectifier potassium channel | Inward rectifier potassium channel 2 (Mus musculus), P35561 | HEK293-Kir2.1, FluxOR thallium flux fluorescence; hits give low values | B-score at 10 µM | 310,000 tested, 0.85% active | AID 1672, 2009;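 active = fluorescence ratio B-score at or below minus 3 SD of library scores, with starting-brightness B-score within 2 SD, cut at about -4.2 in these data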;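 also: channel flux triggered by added potassium and thallium sulfate stimulus; B-score of peak minus minimum fluorescence over baseline after thallium stimulus; more negative B-score means stronger Kir2.1 block with less thallium influx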
A number is an active result; n = inactive; x = no result given. Hits are enriched below; roughly 3.5% of the tested compounds scored in any of these assays.

SMILES	KCNK3 block	ANO1 activ	TMEM16A inh	KCNK9 inh	Kir21 inh
NC(=O)CC1NC(=O)c2cc([N+](=O)[O-])cc(I)c2OCCC(C(N)=O)NC(=O)[C@@H]2CCCN2C1=O (some centres not stated)	x	x	n	x	x
Cc1ccc2c(c1)N(CC(=O)N1CCCC1)C(=O)C(C)O2 (configuration not stated)	n	n	n	n	n
COc1ccc(NC(=O)CSc2c3c(nc4ccccc24)CCCC3)c(OC)c1	n	n	n	n	-4.7
CCN(Cc1ccccc1)C(c1ccccn1)c1nnnn1C(C)(C)CC (configuration not stated)	n	n	n	-8	n
CCCc1ccc(Oc2coc3cc(OCC(=O)Nc4ccccc4C)ccc3c2=O)cc1	n	-5.2	n	n	n
Cc1cc(/C=N/n2c(COc3ccccc3C)nc3ccccc3c2=O)c(O)c([N+](=O)[O-])c1	n	n	100	n	n
CCC(Oc1ccccc1)C(=O)Nc1ncc([N+](=O)[O-])s1 (configuration not stated)	n	n	25	n	n
COc1cccc(CN(C)Cc2nc3cc(C(F)(F)F)ccc3c(=O)[nH]2)c1	n	n	n	n	n
C=CCn1c(SCc2csc(-c3ccc(C)cc3)n2)nnc1-c1ccccc1OC	n	n	n	n	-7.7
c1ccc(-n2c(SCc3nc(-c4cccs4)no3)nnc2-c2ccco2)cc1	n	n	n	n	n
COc1ccccc1-c1ccc(SCc2ccccc2F)nn1	n	n	25	n	n
Nc1nc(CN2CCN(c3ccccc3)CC2)nc(N2CCCc3ccccc32)n1	n	n	n	n	n
O=S(=O)(NCc1ccc(Cl)cc1)c1cccc2cccnc12	n	n	n	n	-4.53
CN(C)S(=O)(=O)N1CCC(Oc2cccc(C(=O)NC3CCCCC3)c2)CC1	n	n	n	n	n
O=C(CCN1C(=O)/C(=C\C=C\c2ccccc2)SC1=S)Nc1ccccc1C(=O)O	n	n	25	n	n
COc1cccc(CC(=O)Nc2ccccc2N2CCCC2)c1	n	n	n	n	-6.7
COc1ccc(NC(=O)/C(=C/c2ccc3c(c2)OCO3)NC(C)=O)cc1	n	n	n	n	n
Cc1cccc(C)c1NC(=O)C(c1ccc([N+](=O)[O-])cc1)N(C)C(=O)c1ccccn1 (configuration not stated)	n	n	n	n	n
COc1ccccc1Nc1c2ccccc2nc2ccccc12	n	n	n	n	-5
Cc1ccc(C(=O)N[C@@H](Cc2ccccc2)C(=O)N2CCC3(CC2)NCCc2[nH]cnc23)cc1C	n	-49.6	n	n	n
CCOC(=O)C1CCCN(C(=O)C(C)Oc2ccc(Cl)cc2Cl)C1 (configuration not stated)	n	n	n	n	-4.7
CCOC(=S)N/C(=N\S(=O)(=O)c1ccc(C)cc1)c1ccccc1	n	n	n	n	n
O=C(NC1CC1(c1ccccc1)c1ccccc1)c1ccccc1 (configuration not stated)	n	-9.3	x	x	x
CC1CCN(C(=O)C2CCN(CC(C)c3ccccc3)CC2)CC1 (configuration not stated)	n	n	25	n	n
Clc1cccc(CNCCNCc2cccc(Cl)c2)c1	n	n	n	n	-4.3
SMILES	KCNK3 block	ANO1 activ	TMEM16A inh	KCNK9 inh	Kir21 inh
O=C(COn1nnc2ccccc21)N1CCN(Cc2ccccc2)CC1	n	n	n	n	n
CC1(C)Cc2ccccc2C(N/N=C/c2ccc([N+](=O)[O-])cc2)=N1	n	n	n	n	n
C=CCn1c(Cc2c(C)[nH]c3ccccc23)nnc1SCC(=O)NCc1ccc(F)cc1	n	n	100	n	n
Cc1cc(C)cc(OCC(=O)NNC(=O)CN2C(=O)c3ccccc3C2=O)c1	n	n	n	x	x
CSc1nnc(-c2sccc2OCc2ccc(C)cc2)n1C	n	n	n	n	-4.3
COc1ccc(N(C(=O)Nc2ccc(Cl)cc2)C2=NCCC2)cc1	n	n	25	n	n
CCOC(=O)C1=C(C)N(CCCCCC(=O)O)C(=O)NC1c1ccc(Cl)cc1 (configuration not stated)	n	n	n	n	n
N#CC1=C(N)NC(SCc2ccc(Cl)cc2)=C(C#N)C12CCCCC2	n	n	100	n	n
Cc1ccc(S(=O)(=O)N(CC(=O)NCC2CCCO2)C2CCCCC2)cc1 (configuration not stated)	n	n	n	n	n
N#Cc1ccccc1S(=O)(=O)N1CCN(C(=O)CCc2ccccc2)CC1	n	n	x	x	x
COc1cccc(CNC(=O)CSCc2cnn(-c3ccccc3)c2-n2cccc2)c1	n	n	n	n	-5.79
CN(C)S(=O)(=O)c1cccc(NC(=O)COC(=O)CCSc2ccc(Cl)cc2)c1	n	n	n	n	n
C=C[C@@H]1c2cc(C)ccc2N(S(=O)(=O)c2ccc(C)cc2)[C@H](c2ccccc2C(F)(F)F)C1(C#N)C#N	n	n	x	x	x
Cc1cc(C)c2c(c1)-c1c(ssc1=S)C(C)(C)N2C(=O)CN1C(=O)c2ccccc2C1=O	n	-13	n	n	n
Cc1nc2ccccn2c1C(=O)CSc1ccccc1	n	n	n	n	n
CC(C)CC(c1nnnn1Cc1ccc2c(c1)OCO2)N1CCC(C(N)=O)CC1 (configuration not stated)	n	n	n	n	n
CC(C)(C)c1ccccc1OCCOCCSc1ncccn1	n	n	n	-7.5	n
N#CC1(C#N)[C@@H](C(=O)C23CC4CC(CC(C4)C2)C3)C12CCOCC2	n	n	n	n	n
CC(C)NS(=O)(=O)c1ccc(OCC(=O)N2CCCC2)cc1	n	n	n	n	n
COc1cc2c(cc1OC)C(c1ccccc1)N(C(=O)c1ccccc1)CC2 (configuration not stated)	n	n	n	n	n
N#Cc1cc([N+](=O)[O-])ccc1NC(=O)COC(=O)CN1C(=O)C2CCCCC2C1=O (configuration not stated)	n	n	x	x	x
CCCn1c(SCC(=O)c2c(C)[nH]c(C)c2C(=O)OCC)nc2ccccc21	n	n	n	n	-4.3
Cc1[nH]n(-c2ccccc2)c(=O)c1/C=N/NC(=O)c1cccc(F)c1	n	n	n	n	n
O=C1c2ccccc2C(=O)N1CCC(c1ccc(F)cc1)c1ccco1 (configuration not stated)	n	n	n	n	-4.78
CSc1cccc(NC(=O)CSc2ncccc2C(=O)Oc2cccc([N+](=O)[O-])c2)c1	n	n	n	n	n
SMILES	KCNK3 block	ANO1 activ	TMEM16A inh	KCNK9 inh	Kir21 inh
C[C@H](CO)N1C[C@H](C)[C@@H](CN(C)S(=O)(=O)c2cn(C)cn2)Oc2ccc(NC(=O)Cn3cnnn3)cc2C1=O	n	n	x	x	x
CCOc1cc(CNCC(C)C)cc(Cl)c1OCc1ccccc1	n	n	n	n	-13.6
Cc1cccc(OCC(O)Cn2c(=N)n(CCN3CCCCC3)c3ccccc32)c1 (configuration not stated)	n	n	n	n	-4.2
CN(C)C(CNC(=O)c1cccc(S(=O)(=O)N2CCN(c3ccc(F)cc3)CC2)c1)c1ccccc1 (configuration not stated)	n	n	x	x	x
O=C(COC(=O)COc1ccc(Cl)cc1)NC1CC1	n	n	x	x	x
Cc1ccc(NC(=S)NCCc2ccccc2)c(C)c1	n	n	n	n	-5.12
COc1cc(CCCN2C(=O)C(=O)NC[C@@H]2CC2CCCCC2)cc(OC)c1OC	n	n	n	n	n
CCOC(=O)C1=C(CSc2nc3c(cc2C#N)CN(C)CC3)OC(N)=C(C#N)C1c1ccc(Cl)cc1 (configuration not stated)	n	n	n	n	n
O=C(Nc1cccc(Cl)c1)c1cc(N=Nc2ccc([N+](=O)[O-])cc2Cl)ccc1O	n	-5.7	100	n	n
Cn1c(=O)n(C)c2cc(NS(=O)(=O)c3ccc(C(C)(C)C)cc3)ccc21	n	n	25	n	n

From PubChem
